{"source": "PubChem BioAssay AID652100", "about": "(National Center for Advancing Translational Sciences (NCATS), 2013)", "note": "Calls of active or inactive are those of the source.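 How the source made its calls: active means compounds that bring Gaucher patient macrophage uptake of dying cells up to about normal macrophage levels; inactive means the rest.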", "data": [{"experiment": "Extended Characterization of Activators of N370S glucocerebrosidase as a Potential Chaperone Treatment of Gaucher Disease: Efferocytosis Index", "settings": "Gaucher patient macrophages, apoptotic Jurkat efferocytosis imaging", "text": "Glucocerebrosidase (GCase) catalyzes the hydrolysis of beta-glucocerebroside (GC) to glucose and ceramide in lysosomes. Mutations in the glucocerebrosidase gene result in Gaucher disease, an autosomal recessive lysosomal storage disorder. Many of the mutations encountered in patients with Gaucher disease are missense alterations that may cause misfolding, decreased stability and/or mistrafficking of this lysosomal protein. […] These inhibitors include iminosugar analogs and other inhibitors that were discovered as part of previous work. However, the enhancement of enzyme activity by the chaperone action of an enzyme inhibitor must be balanced against the direct inhibition of the enzyme. […] In this extended characterization of our probe, we have further characterized the activity of probes in relevant models of Gaucher disease. This assay examine efferocytosis in patient-derived macrophages following compound incubation. NIH Chemical Genomics Center [NCGC] NIH Molecular Libraries Probe Production Centers Network [MLPCN] MLPCN Grant: MH086442 Assay Submitter (PI): Ellen Sidransky, NHGRI\nJurkat T-cells were stained with green cell tracker (Molecular Probes), and apoptosis was induced using UVB radiation for 2 min (BioRad). […] The number of T-cells taken up by macrophages was counted and normalized to the number of cells per field.", "values": [{"smiles": "C#Cc1ccc(NC(=O)c2cnn3c(C)cc(C)nc23)cc1", "outcome": "active; similar to control"}]}]}
